Assay [1] in a line: anti-His antibody binders, primary screen, artefact control for SMM control protein annotation, biochemical, small-molecule microarray, 635 nm fluorescence (AID 1128).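 Note: score merges feature fluorescence with signal-to-noise for each printed compound spot.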 Particulars: anti-His Alexa647 antibody binding, higher = more signal.
The subject of assay [2] is Human papillomavirus type 1a E7 protein (residues 1-88). In words: HPV1a E7 small-molecule binders, primary screen, biochemical, small-molecule microarray, residues 1-88, 635 nm (AID 1129). To be noted: small-molecule microarray binding, fluorescence 635 nm; higher = more signal.
The target in assay [3] is Focal adhesion kinase 1 (Homo sapiens) (UniProt Q05397). In words: small-molecule microarray binders of FAK, primary screen, biochemical, 635/667 nm fluorescence, BSA, DTT (AID 1130).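 Note: composite of spot emission at 667 nm and signal to noise over triplicate slides.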 Particulars: PTK2 binding, 635 nm fluorescence, higher = more signal.
Sequence of Focal adhesion kinase 1 (Homo sapiens) (Q05397 whole entry, looked up): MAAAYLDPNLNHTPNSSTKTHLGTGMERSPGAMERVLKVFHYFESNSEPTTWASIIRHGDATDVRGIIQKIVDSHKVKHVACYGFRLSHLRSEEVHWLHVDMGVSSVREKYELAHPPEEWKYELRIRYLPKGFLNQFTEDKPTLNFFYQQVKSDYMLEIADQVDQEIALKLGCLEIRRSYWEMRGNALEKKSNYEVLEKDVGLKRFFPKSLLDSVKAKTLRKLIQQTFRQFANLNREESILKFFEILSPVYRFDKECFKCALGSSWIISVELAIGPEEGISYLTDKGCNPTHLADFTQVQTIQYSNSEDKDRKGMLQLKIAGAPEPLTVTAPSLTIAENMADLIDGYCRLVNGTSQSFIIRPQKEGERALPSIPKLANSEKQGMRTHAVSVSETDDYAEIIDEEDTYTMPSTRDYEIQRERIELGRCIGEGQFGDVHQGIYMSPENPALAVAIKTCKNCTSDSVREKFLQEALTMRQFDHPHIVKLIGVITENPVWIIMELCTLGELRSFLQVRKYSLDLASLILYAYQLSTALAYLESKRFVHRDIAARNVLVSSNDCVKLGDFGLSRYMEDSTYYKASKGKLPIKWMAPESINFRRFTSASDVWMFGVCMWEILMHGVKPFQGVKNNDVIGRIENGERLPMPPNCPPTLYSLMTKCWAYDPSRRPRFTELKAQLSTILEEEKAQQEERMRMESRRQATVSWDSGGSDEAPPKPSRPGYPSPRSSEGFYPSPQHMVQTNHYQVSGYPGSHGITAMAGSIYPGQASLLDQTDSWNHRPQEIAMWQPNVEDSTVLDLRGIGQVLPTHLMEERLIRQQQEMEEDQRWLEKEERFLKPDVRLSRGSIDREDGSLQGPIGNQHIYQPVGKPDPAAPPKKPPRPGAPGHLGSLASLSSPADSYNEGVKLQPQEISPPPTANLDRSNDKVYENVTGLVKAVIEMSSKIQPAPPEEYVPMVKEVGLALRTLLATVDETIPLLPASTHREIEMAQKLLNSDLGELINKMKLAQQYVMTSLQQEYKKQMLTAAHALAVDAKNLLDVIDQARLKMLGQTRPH
In assay [4] the test system is Fibrinogen (Alexa647-labelled). Description: fibrinogen binders on compound microarrays, profiling panel, artefact control for SMM control-protein annotation, biochemical, small-molecule microarray, 635/667 nm fluorescence (AID 1131).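 Note: z-score merges 667 nm fluorescence with per-spot signal-to-noise over triplicate slides.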 To be noted: fibrinogen-A647 binding fluorescence, higher = more signal.
Assay [5] concerns the target Follistatin (Homo sapiens) (UniProt P19883). In words: follistatin binders on small-molecule microarrays, primary screen, biochemical, small-molecule microarray, 635/667 nm fluorescence (AID 1132). Particulars: FST binding, 635 nm fluorescence, higher = more signal.
Assay [6] concerns the target Fibroblast growth factor 2 (Homo sapiens) (UniProt P09038). In words: FGF2 binders on small-molecule microarrays, primary screen, biochemical, small-molecule microarray, 635/667 nm fluorescence (AID 1133). Particulars: small-molecule microarray binding, FGF2, fluorescence 635/667; higher = more signal.
Assay [7] in a line: mitochondrial membrane potential change in A549 cells, profiling panel, cell-based, JC-1 fluorescence, basal, 24 h, 100 nL (AID 1138).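 Note: A549 lung adenocarcinoma cells under basal conditions with no added stimulus; test concentration not given here.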 To be noted: higher = more signal.
Another assay has as its system Lefty1. In words: Lefty1 binders on small-molecule microarrays, primary screen, biochemical, small-molecule microarray, 635/667 nm fluorescence (AID 1139). To be noted: small-molecule microarray binding, fluorescence 635/667; higher = more signal.
In assay [8] the test system is wheat germ agglutinin (Triticum aestivum), Alexa647-labelled. In words: wheat germ agglutinin binders on compound microarrays, profiling panel, artefact control for SMM control-protein annotation, biochemical, small-molecule microarray, 635/667 nm fluorescence (AID 1140).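 Note: score merges 667 nm feature emission with signal to noise over triplicate slides.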 Particulars: WGA-A647 binding, 635 nm fluorescence, higher = more signal.
Assay [9] deals with Luciferin 4-monooxygenase (Photinus pyralis) (UniProt P08659). Description: firefly luciferase enzyme inhibitors, primary screen, biochemical, luminescence, purified enzyme, 2006 set (AID 1141).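 Note: cell-free assay with purified firefly luciferase at 100 ng per well in PBS; test concentration not given here.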 Particulars: SteadyGlo luminescence, 30 min, higher = more signal, called active from +8 up or from −8 down.
Sequence of Luciferin 4-monooxygenase (Photinus pyralis) (P08659 whole entry, looked up): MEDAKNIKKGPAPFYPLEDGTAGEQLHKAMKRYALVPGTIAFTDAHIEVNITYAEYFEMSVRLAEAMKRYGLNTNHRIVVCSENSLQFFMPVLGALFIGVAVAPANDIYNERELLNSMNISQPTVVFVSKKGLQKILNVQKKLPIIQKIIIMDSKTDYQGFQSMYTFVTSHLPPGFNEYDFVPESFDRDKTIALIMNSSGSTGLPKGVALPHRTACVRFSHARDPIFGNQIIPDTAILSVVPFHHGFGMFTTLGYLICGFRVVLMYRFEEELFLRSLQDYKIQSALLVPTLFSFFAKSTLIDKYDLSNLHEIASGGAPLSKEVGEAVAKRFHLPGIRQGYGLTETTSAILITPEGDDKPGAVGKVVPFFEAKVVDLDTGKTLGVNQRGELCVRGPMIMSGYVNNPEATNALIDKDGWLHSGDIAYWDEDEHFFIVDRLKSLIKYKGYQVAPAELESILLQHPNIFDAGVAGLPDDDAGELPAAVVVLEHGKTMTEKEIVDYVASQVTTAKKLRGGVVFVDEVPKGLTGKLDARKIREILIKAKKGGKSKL
For assay [10], the system named is Wnt5a (protein binding on small-molecule microarray). Description: Wnt5a binders on small-molecule microarray, primary screen, biophysical, 635/667 nm fluorescence (AID 1142).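 Note: fluorescence read at 667 nm with signal to noise per printed feature.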 To be noted: 635 nm fluorescence, higher = more signal.
A short description of assay [11]: cell viability in Huh7 cells, primary screen, cytotoxicity control for HCV replication inhibitor project, CellTiter-Glo luminescence, basal, 48 h (AID 1143).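 Note: Huh7 hepatoma cells carrying a hepatitis C replication reporter with no stimulus; test concentration not given here.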 To be noted: Huh7 HCV replicon, higher = more signal, called active from +8 up or from −8 down.
Assay [12] in a line: P. aeruginosa biofilm formation inhibitors, primary screen, PAO1 strain, BacTiter-Glo luminescence, LB-PBS (AID 1144). To be noted: 12 h, higher = more signal.
Assay [13] can be described thus: CREB reporter modulators without forskolin, primary screen, cell-based, PC12, CRE-LacZ reporter, unstimulated (AID 1145). To be noted: no forskolin, luminescence, 4.5 h, higher = more signal, called active from +8 up or from −8 down.
The nature of assay [14]: CREB reporter modulators under forskolin, primary screen, cell-based, PC12, CRE-LacZ reporter, forskolin-stimulated (AID 1146).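 Note: PC12 cells with 6xCRE LacZ reporter stimulated by forskolin 10 µM; beta-galactosidase reporter signal reflecting CREB driven transcription.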 Particulars: luminescence, 4.5 h, higher = more signal, called active from +8 up or from −8 down.
Assay [15] has as its target Streptavidin (Streptomyces avidinii) (UniProt P22629). In words: streptavidin binders on small-molecule microarray, primary screen, artefact control for SMM compound annotation, biophysical, 635/667 nm fluorescence (AID 1147).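 Note: signal reflects streptavidin binding to arrayed compounds as a control protein.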 Particulars: streptavidin binding, higher = more signal.
Assay [16] is described as follows: small-molecule binders of probe aInhba, primary screen, biochemical, small-molecule microarray, 635/667 nm fluorescence (AID 1148).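 Note: score merges 667nm spot fluorescence with signal-to-noise for antibody binding to printed compounds.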 Particulars: higher = more signal.
Assay [17] concerns the target Torsin-1A (Homo sapiens) (UniProt O14656). In words: torsin A binders from cell lysate, primary screen, small-molecule microarray, wild-type, 635/667 nm (AID 1149). Particulars: COS7 hTOR1A-WT lysate, 635 nm fluorescence, higher = more signal.
For assay [18] the target is unchanged. Description: small-molecule binders of mutant TOR1A in lysate, primary screen, cell lysate, small-molecule microarray, COS7 lysate, 635/667 nm fluorescence (AID 1150).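 Note: score pools 667 nm emission and signal to noise measuring lysate protein binding.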 Particulars: COS7 hTOR1A mutant lysate, 635 nm fluorescence, higher = more signal.
In assay [19] the test system is Sonic hedgehog protein (Shh). In words: small-molecule binders of Shh protein, primary screen, biochemical, small-molecule microarray, 635/667 nm fluorescence (AID 1151).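 Note: Shh protein binding to compounds spotted on small-molecule microarray slides; score combines spot fluorescence intensity with signal-to-noise across triplicate slides.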 To be noted: small-molecule microarray binding, 635 nm fluorescence; higher = more signal.

SMILES strings stand for the structures. Active and inactive are the calls of the source. Unless noted, the rule behind the calls is not given here.

Sequence of Follistatin (Homo sapiens) (P19883 whole entry, looked up): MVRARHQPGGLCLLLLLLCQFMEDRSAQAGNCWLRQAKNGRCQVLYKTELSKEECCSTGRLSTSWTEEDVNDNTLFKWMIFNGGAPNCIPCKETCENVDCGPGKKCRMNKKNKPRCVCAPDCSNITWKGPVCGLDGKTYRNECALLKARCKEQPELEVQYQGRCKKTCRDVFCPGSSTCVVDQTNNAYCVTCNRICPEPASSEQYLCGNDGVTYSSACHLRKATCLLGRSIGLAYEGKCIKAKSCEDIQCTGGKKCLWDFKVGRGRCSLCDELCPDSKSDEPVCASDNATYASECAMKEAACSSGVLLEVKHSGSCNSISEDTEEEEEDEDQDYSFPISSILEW
Sequence of Streptavidin (Streptomyces avidinii) (P22629 whole entry, looked up): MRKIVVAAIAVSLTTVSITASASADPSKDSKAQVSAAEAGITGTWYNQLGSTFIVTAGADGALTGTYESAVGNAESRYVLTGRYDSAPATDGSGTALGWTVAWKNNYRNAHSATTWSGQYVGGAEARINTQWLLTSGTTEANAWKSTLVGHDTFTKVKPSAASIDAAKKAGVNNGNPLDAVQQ
Sequence of Fibroblast growth factor 2 (Homo sapiens) (P09038 whole entry, looked up): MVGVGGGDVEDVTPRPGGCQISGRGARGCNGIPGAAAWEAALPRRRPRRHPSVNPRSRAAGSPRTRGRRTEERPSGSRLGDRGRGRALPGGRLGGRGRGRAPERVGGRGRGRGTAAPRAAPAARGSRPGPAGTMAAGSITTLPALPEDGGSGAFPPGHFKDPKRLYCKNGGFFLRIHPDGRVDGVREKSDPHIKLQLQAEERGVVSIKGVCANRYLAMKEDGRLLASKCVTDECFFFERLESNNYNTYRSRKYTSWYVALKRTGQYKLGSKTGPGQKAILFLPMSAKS
Sequence of Torsin-1A (Homo sapiens) (O14656 whole entry, looked up): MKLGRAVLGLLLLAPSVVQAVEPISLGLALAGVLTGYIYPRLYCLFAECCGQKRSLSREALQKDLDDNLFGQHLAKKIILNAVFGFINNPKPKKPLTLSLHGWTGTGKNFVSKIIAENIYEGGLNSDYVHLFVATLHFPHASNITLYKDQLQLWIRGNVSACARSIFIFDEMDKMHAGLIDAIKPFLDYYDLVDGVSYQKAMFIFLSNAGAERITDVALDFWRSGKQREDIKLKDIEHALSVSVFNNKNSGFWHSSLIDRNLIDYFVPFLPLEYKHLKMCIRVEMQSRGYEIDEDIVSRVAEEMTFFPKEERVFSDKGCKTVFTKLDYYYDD

As for `CCOC(=O)[C@H](CC(C)C)NC(=O)CCC1CC(OC(=O)NCc2cccc3ccccc23)CC2(CCCC(COC(=O)NCCCN3CCCC3=O)O2)O1` (stereo not given in full), the composite z-score in [1] is 0.551; in [2] it was 1.06; in assay [3] it was 0.205; in assay [4], 0.634; in [5] it was 0.745; in assay [6], 0.737. In addition, the composite z-score is 0.925 in the assay on Lefty1; 0.662 in assay [8]; -0.144 in [10]; 0.286 in assay [15]; -0.128 in [16]; 0.316 with Torsin-1A (Homo sapiens) [17]. For the same molecule, the figures for the composite z-score (in the assay with Torsin-1A (Homo sapiens) [18]; in assay [19]) were 0.299 and 0.956, respectively. The z-score is -0.754 in assay [7]; 0.974 (inactive) in assay [9]; -0.961 (inactive) in assay [11]; -0.908 (inactive) in assay [12]; -0.437 (inactive) in assay [13]; 0.501 (inactive) in assay [14].
Consider `CCOC(=O)[C@H](CC(C)C)NC(=O)CCC1CC(OC(=O)NCc2ccc3c(c2)OCO3)CC2(CCCC(COC(=O)NCC(c3ccccc3)c3ccccc3)O2)O1` (stereo not given in full), for which the composite z-score in assay [1] was 0.423; in assay [2] it was 0.572; in assay [3] it was -0.2; in assay [4] it was 0.683; in assay [5], 0.669; in [6], 0.191. In addition, the composite z-score was 1.32 in the assay with Lefty1; 0.61 in assay [8]; 0.222 in assay [10]; -0.201 in [15]; -0.0405 in assay [16]; 0.0929 in the assay with Torsin-1A (Homo sapiens) [17]. The composite z-score with Torsin-1A (Homo sapiens) [18] was 0.351; in assay [19], 1.77. In addition, the z-score in assay [7] is -0.025; in assay [9] it was 0.864 (inactive); in assay [11] it was -0.356 (inactive); in assay [12], -0.187 (inactive); in [13], 0.111 (inactive); in assay [14] it was 1.67 (inactive).
`CON=Cc1ccc(C(=O)N2[C@H](c3ccc(C)cc3)[C@@H](C)CC[C@H]2C(=O)OC)cc1`: the composite z-score in assay [1] is 2.72; in [2], 0.73; in [3], -0.176; in assay [4], 0.53; in assay [5] it was 0.419; in assay [6], 0.412. Besides, the composite z-score in the assay with Lefty1 was 0.595; in assay [8], 0.112; in assay [10], -0.0731; in assay [15], 0.651; in assay [16], 0.0398; with Torsin-1A (Homo sapiens) [17] it was 0.144. The composite z-score with Torsin-1A (Homo sapiens) [18] is 0.568; in assay [19], 0.441. Also, the z-score in assay [7] is -0.0876; in assay [9], -1.06 (inactive); in assay [11], -1.63 (inactive); in assay [12], -0.183 (inactive); in assay [13], 0.336 (inactive); in assay [14] it was -0.158 (inactive).
For the molecule `CC(=O)OC[C@H]1O[C@H](CCON=C2[C@H]3CCn4c(=O)n(-c5ccccc5)c(=O)n4[C@H]3[C@H](O)[C@@H]3O[C@H]23)C=C[C@@H]1OC(C)=O`, the composite z-score in [1] was -0.405; in [2] it was -0.169; in assay [3], -0.749; in assay [4], 0.366; in assay [5], 0.334; in assay [6] it was 0.594. For the same molecule, the composite z-score in the assay on Lefty1 is 0.397; in assay [8], -0.0229; in assay [10], 0.282; in assay [15], -0.0465; in [16], -0.0791; with Torsin-1A (Homo sapiens) [17], -0.299. In addition, the composite z-score with Torsin-1A (Homo sapiens) [18] was 0.0319; in assay [19], 0.789. The z-score was -0.297 in assay [7]; 0.416 (inactive) in [9]; -1.89 (inactive) in [11]; 2.23 (inactive) in assay [12]; -0.152 (inactive) in assay [13]; -0.0763 (inactive) in [14].
With `CCOC(=O)[C@H](Cc1ccccc1)NC(=O)CCC1CC(OC(=O)NCCc2ccc(F)cc2)CC2(CCCC(COC(=O)NCC3CCCCC3)O2)O1` (stereo not given in full), the composite z-score was found to be 0.542 in assay [1]; 0.816 in assay [2]; 0.465 in [3]; 0.656 in assay [4]; 0.857 in assay [5]; 0.238 in [6]. Besides, the composite z-score was found to be 1.21 with Lefty1; 0.395 in assay [8]; 0.0457 in [10]; 0.644 in assay [15]; 0.0074 in [16]; 0.846 in the assay with Torsin-1A (Homo sapiens) [17]. For the same molecule, the composite z-score with Torsin-1A (Homo sapiens) [18] came out at 0.438; in [19], 1.23. Moreover, the z-score in [7] was 0.812; in assay [9], 0.356 (inactive); in assay [11] it was -0.224 (inactive); in assay [12], -1.12 (inactive); in assay [13], 0.29 (inactive); in assay [14], 0.624 (inactive).

For the origin of these results see PubChem BioAssay.
